Assay results from PubChem BioAssay (EPA / NIEHS).
Where “and” joins values, the source holds several entries; their conditions need not be identical. Identical values can stand only once. Inconclusive results are not listed. More than one record can exist for a structure, and the calls need not agree. Calls of active or inactive are those of the source. How the source made its calls, unless noted: active means hit-call score of the fitted dose curve at least 0.9, where 1 is the maximum; inactive means score below 0.9.

Tests used:
[1] = CCTE_Shafer_MEA_dev_firing_rate_mean: CCTE's Neural Network Formation Assay for Mean Firing Rate, Shafer Lab (AID 2284031);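 further: curve fitted for loss of firing so AC50 reflects decreased mean firing rate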
How it was run: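 Extracellular spike frequency, AUC over DIV 5–12 recordings, in rat cortical neuron MEA cultures dosed from plating; loss direction vs DMSO.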

[2] = CCTE_Shafer_MEA_dev_per_burst_spike_percent: CCTE's Neural Network Formation Assay for Percent of Spikes in a Burst, Shafer Lab (AID 2284032);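 further: fitted as a decrease in burst spike percentage below DMSO baseline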
How it was run: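 Value is trapezoidal AUC over recordings on days 5, 7, 9 and 12 of the well-mean fraction of spikes falling in single-electrode bursts; rat cortical cultures exposed continuously from plating, treatment renewed DIV 5 and 9, fitted downward against DMSO.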

[3] = CCTE_Shafer_MEA_dev_active_electrodes_number: CCTE's Neural Network Formation Assay for Number of Active Electrodes, Shafer Lab (AID 2284040; active means hit-call score of the fitted dose curve at least 0.9, where 1 is the maximum;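 further: potency for loss of active electrodes versus DMSO so lower counts are hits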)
How it was run: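 Developing rat cortical networks on MEAs, exposed DIV 0–12. Value is the AUC of active-electrode counts (≥5 spikes/min) from days 5, 7, 9, 12, relative to DMSO.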

[4] = CCTE_Shafer_MEA_dev_burst_rate: CCTE's Neural Network Formation Assay for Burst Rate, Shafer Lab (AID 2284042);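 further: potency for loss of burst rate below DMSO control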
How it was run: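 Developmental network assay measuring how 12-day exposure of rat cortical neuron cultures alters bursting on extracellular MEA recordings. Values are AUC of well-mean burst rate across four recording days, relative to DMSO vehicle.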

[5] = CCTE_Shafer_MEA_dev_interburst_interval_mean: CCTE's Neural Network Formation Assay for Mean Interburst Interval, Shafer Lab (AID 2284046);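 further: well-mean interburst interval of bursting electrodes as AUC over four recording days; curve fitted for decrease in interburst interval relative to DMSO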
How it was run: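 Network formation assay in primary rat cortical cultures, exposed from DIV 0 to 12. Mean interburst interval per well, integrated as AUC over four recordings.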

[6] = CCTE_Shafer_MEA_dev_inter_network_spike_interval_mean: CCTE's Neural Network Formation Assay for Mean Inter-network Spike Interval, Shafer Lab (AID 2284047)
How it was run: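 Compound was given at plating to primary rat cortical neurons and renewed with full medium changes on DIV 5 and 9. Extracellular activity was recorded on days 5, 7, 9, 12; AUC values were fitted for loss relative to DMSO control.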

[7] = CCTE_Shafer_MEA_dev_network_spike_number: CCTE's Neural Network Formation Assay for Number of Network Spikes, Shafer Lab (AID 2284048);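 further: synchronized bursts across electrodes counted on days 5 7 9 12 and integrated as AUC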;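 on AC50: fit as a loss of signal meaning fewer network spikes than DMSO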
How it was run: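 Number of network spikes (coordinated firing across electrodes) recorded on days 5, 7, 9 and 12 and summarised as area under the curve. Rat cortical cultures on MEA, continuous compound exposure with full medium/treatment exchange at DIV 5 and 9.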

[8] = CCTE_Shafer_MEA_dev_network_spike_peak: CCTE's Neural Network Formation Assay for Mean Number of Electrodes in Network Spike, Shafer Lab (AID 2284049);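 further: fitted for loss of signal meaning fewer electrodes in network spikes than DMSO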
How it was run: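 Rat cortical primary culture, 1.5 x 10^5 cells/well, 48-well MEA (16 electrodes/well). Dosing day 0 through DIV 12, full media/compound exchange DIV 5, 9. AxIS adaptive spike detection; AUC over days 5/7/9/12; loss-of-signal vs DMSO.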

[9] = CCTE_Shafer_MEA_dev_network_spike_duration_std: CCTE's Neural Network Formation Assay for Standard Deviation of Network Spike Duration, Shafer Lab (AID 2284052);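 further: area under curve of spike duration SD across recording days 5 to 12; hits are decreases in network spike duration SD versus DMSO vehicle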
How it was run: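 Developing networks of rat cortical neurons were exposed over twelve days in vitro on 48-well MEA plates. Trapezoidal AUC of recordings (DIV 5–12) was analysed for signal loss relative to DMSO vehicle.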

[10] = CCTE_Shafer_MEA_dev_per_network_spike_spike_number_mean: CCTE's Neural Network Formation Assay for Mean Number of Spikes in a Network Spike, Shafer Lab (AID 2284053);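 further: fitted as decrease in spikes per network spike relative to DMSO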
How it was run: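 First, rat cortical cells (1.5 x 10^5/well) were seeded onto MEA wells; second, dosing began at plating and was refreshed on DIV 5 and 9; finally, network-spike spike counts across DIV 5–12 were summarized as AUC.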

[11] = CCTE_Shafer_MEA_dev_LDH: CCTE's Lactate Dehydrogenase Assay for Cytotoxicity in the Neural Network Formation Assay, Shafer Lab (AID 2284068; active means hit-call score of the fitted dose curve at least 0.9, where 1 is the maximum;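 further: exposure for twelve days from plating with re-dosing on DIV 5 and 9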)
How it was run: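 Developing rat cortical networks on MEA plates are exposed to compound for 12 days from plating. LDH activity is measured spectrophotometrically, with DMSO as baseline.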

[12] = CCTE_Shafer_MEA_dev_AB: CCTE's Alamar Blue Assay for Cytotoxicity in the Neural Network Formation Assay, Shafer Lab (AID 2284083; active means hit-call score of the fitted dose curve at least 0.9, where 1 is the maximum;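 further: resazurin reduction fluorescence as viability of cultured neurons; twelve days of exposure from plating with re-dosing on DIV 5 and 9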)
How it was run: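 Cytotoxicity companion to the developmental MEA: primary rat cortical neurons, 12-day exposure starting day 0, compound refreshed DIV 5 and 9; resazurin fluorescence, fitted against DMSO vehicle.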

[13] = IUF_NPC1b_proliferation_BrdU_72hr: Leibniz Research Institute for Environmental Medicine (IUF) 72-hour Neural Progenitor Cell Bromodeoxyuridine (BrdU) Proliferation Assay (NPC1b) (AID 2284207)
How it was run: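 Human fetal cortex-derived (GW 16-19) neural progenitor spheres, 0.25-0.35 mm, one per well in EGF/FGF proliferation medium, exposed to compound for 72 h at 37C, pH 7.2-7.6. BrdU incorporation over the final 16 h read by luminescence ELISA, relative to DMSO.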

[14] = IUF_NPC1a_proliferation_area_72hr: Leibniz Research Institute for Environmental Medicine (IUF) 72-hour Neural Progenitor Cell Proliferation Area Assay (NPC1a) (AID 2284208)
How it was run: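 Spheres of 0.3 mm are plated singly in growth-factor medium and exposed from day 0. After three days at 37C and 5% CO2, sphere area is measured by phase contrast imaging, with activity referenced to DMSO.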

[15] = IUF_NPC1_viability_72hr: Viability Assessment at 72 hours in the Leibniz Research Institute for Environmental Medicine (IUF) Neural Progenitor Cell Proliferation Assay (NPC1) (AID 2284209)
How it was run: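 Three-day continuous exposure of human neural progenitor spheres under EGF/FGF-driven proliferation; cell viability scored by alamar blue signal versus DMSO.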

[16] = CCTE_Mundy_HCI_Cortical_Synap_Neur_Matur_NeuriteSpotCountPerNeuriteLength: CCTE's Synaptogenesis and Neurite Maturation Assay in rat cortical cells for Neurite Spot Count per Neurite Length, Mundy Lab (AID 2284210)
How it was run: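 Synaptophysin spots per unit neurite length, measured by automated imaging of MAP2/synaptophysin/Hoechst-stained neurons. Cultures from rat cortex received chemical at DIV 7 with media change through DIV 12; glial growth arrested by AraC at DIV 5; DMSO baseline.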

[17] = CCTE_Mundy_HCI_Cortical_NOG_NeuriteLength: CCTE's Neurite Outgrowth Assay in rat cortical cells for Neurite Length, Mundy Lab (AID 2284213)
How it was run: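 First, rat primary cortical cells were plated and, 2 h later, given test chemical as a 1/10 dilution. Finally, βIII-tubulin immunostaining enabled automated imaging of neurite length.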

[18] = CCTE_Mundy_HCI_Cortical_Synap_Neur_Matur_NeuriteSpotCountPerNeuron: CCTE's Synaptogenesis and Neurite Maturation Assay in rat cortical cells for Neurite Spot Count per Neuron Count, Mundy Lab (AID 2284215)
How it was run: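 Rat cortical primary cultures; AraC DIV 5 to arrest glia; dosing + media change DIV 7; fixed DIV 12. Anti-MAP2/anti-synaptophysin, Hoechst nuclei; HCI puncta count per neuron, positive fitting direction vs DMSO.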

[19] = CCTE_Mundy_HCI_Cortical_Synap_Neur_Matur_CellBodySpotCount: CCTE's Synaptogenesis and Neurite Maturation Assay in rat cortical cells for Cell Body Spot Count, Mundy Lab (AID 2284223)
How it was run: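 Rat cortical neurons; AraC @ DIV 5; dose + media change DIV 7; fix DIV 12; anti-MAP2/anti-synaptophysin IF, Hoechst; HCI count of soma synaptophysin puncta/neuron; DMSO = negative control.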

[20] = CCTE_Mundy_HCI_Cortical_NOG_NeuronCount: CCTE's Neurite Outgrowth Assay in rat cortical cells for Neuron Count, Mundy Lab (AID 2284236; active means hit-call score of the fitted dose curve at least 0.9, where 1 is the maximum;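 further: neurons counted by imaging betaIII-tubulin and Hoechst stained cortical cells; cells exposed to compound for about 48 hours before fixation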)
How it was run: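 Read-out: neuron number by high-content imaging of betaIII-tubulin (Alexa Fluor-488) and Hoechst-labelled rat primary cortical cells.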

[21] = CCTE_Mundy_HCI_Cortical_Synap_Neur_Matur_NeuronCount: CCTE's Synaptogenesis and Neurite Maturation Assay in rat cortical cells for Neuron Count, Mundy Lab (AID 2284242; active means hit-call score of the fitted dose curve at least 0.9, where 1 is the maximum)
How it was run: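 Measured at DIV 12: fluorescently labelled neurons (Hoechst nuclei, MAP2) in rat primary cortical cultures, counted by high-content imaging. AraC suppressed glia from DIV 5; DMSO served as negative control.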

[22] = IUF_NPC2c_oligodendrocyte_migration_120hr: Leibniz Research Institute for Environmental Medicine (IUF) 120-hour Neural Progenitor Cell Migration Assay for Oligodendrocyte Migration (NPC2c) (AID 2284297)
How it was run: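 Read-out is the mean distance of O4-positive oligodendrocytes from the sphere core edge at 120 h, normalized to radial glia migration and fitted in the gain direction against DMSO. Spheres of primary human neural progenitors differentiated on laminin under continuous compound exposure.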

[23] = IUF_NPC2a_radial_glia_migration_72hr: Leibniz Research Institute for Environmental Medicine (IUF) 72-hour Neural Progenitor Cell Migration Assay for Radial Glia Migration (NPC2a) (AID 2284299)
How it was run: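 Spheres of human primary neural progenitors migrate on poly-D-lysine/laminin under compound exposure at 37C, 5% CO2. The 72 h radial glia migration distance comes from brightfield images, measured manually.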

[24] = IUF_NPC2b_neuronal_migration_120hr: Leibniz Research Institute for Environmental Medicine (IUF) 120-hour Neural Progenitor Cell Migration Assay for Neuron Migration (NPC2b) (AID 2284300)
How it was run: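 Read-out is mean distance from sphere edge to each TUBB3-positive neuron at 120 h, expressed relative to radial glia migration distance and to DMSO baseline. Single 0.3 mm human NPC spheres differentiated on laminin under continuous compound exposure.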

[25] = IUF_NPC3_neuronal_differentiation_120hr: Leibniz Research Institute for Environmental Medicine (IUF) 120-hour Neuronal Differentiation Assay (NPC3) (AID 2284301)
How it was run: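 Value is percent TUBB3-positive neurons among Hoechst-stained nuclei in the migration area, scored by trained CNN after 120 h differentiation. Primary hNPC spheres on poly-D-lysine/laminin, N2 medium, continuous dosing from day 0, half-refeed day 3; DMSO reference.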

[26] = IUF_NPC5_oligodendrocyte_differentiation_120hr: Leibniz Research Institute for Environmental Medicine (IUF) 120-hour Oligodendrocyte Differentiation Assay (NPC5) (AID 2284304; active means hit-call score of the fitted dose curve at least 0.9, where 1 is the maximum;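 further: primary human fetal neural progenitor spheres plated to migrate and differentiate; share of O4-positive cells among Hoechst nuclei found by CNN image analysis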)
How it was run: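 Oligodendrocyte differentiation was scored after 120 h as the O4-positive share of Hoechst-stained nuclei across the neurosphere migration area, using a trained convolutional neural network on high-content fluorescence images. Human fetal neural progenitor spheres were dosed from day 0, normalised to DMSO.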

[27] = IUF_NPC4_neurite_area_120hr: Leibniz Research Institute for Environmental Medicine (IUF) 120-hour Neuronal Morphology Assay for Neurite Area (NPC4) (AID 2284305; active means hit-call score of the fitted dose curve at least 0.9, where 1 is the maximum)
How it was run: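 Neurite area (pixels, nuclei excluded) of TUBB3-positive neurons from hNPC spheres differentiating 5 days under continuous exposure at 37 C, 5% CO2. High-content imaging; loss of signal versus DMSO control across 7 concentrations.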

[28] = IUF_NPC2-5_cytotoxicity_72hr: Cytotoxicity Assessment at 72 hours in the Leibniz Research Institute for Environmental Medicine (IUF) Neural Progenitor Cell Migration and Differentiation Assay for Cytotoxicity (NPC2-5) (AID 2284306; active means hit-call score of the fitted dose curve at least 0.9, where 1 is the maximum;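 further: LDH release into supernatant measured by resorufin fluorescence marking membrane damage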)
How it was run: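 Membrane-integrity cytotoxicity at 72 h, read as LDH-driven resorufin fluorescence in supernatant. hNPC spheres from fetal cortex differentiate on coated plates in N2 medium, 37C, 5% CO2; seven serial compound concentrations plus solvent control (DMSO ≤0.1%).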

[29] = IUF_NPC2-5_cytotoxicity_120hr: Cytotoxicity Assessment at 120 hours in the Leibniz Research Institute for Environmental Medicine (IUF) Neural Progenitor Cell Migration and Differentiation Assay (NPC2-5) (AID 2284307; active means hit-call score of the fitted dose curve at least 0.9, where 1 is the maximum;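 further: LDH released into supernatant as membrane damage marker via resorufin fluorescence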)
How it was run: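 Sphere plating starts differentiation and exposure together at day 0. Compound solution is half-replaced on day 3. At 120 h, medium supernatant is taken for an LDH membrane-integrity read based on resazurin reduction to resorufin fluorescence.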

[30] = IUF_NPC2-5_cell_number_120hr: Cell Number Assessment at 120 hours in the Leibniz Research Institute for Environmental Medicine (IUF) Neural Progenitor Cell Migration and Differentiation Assay (NPC2-5) (AID 2284308);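 further: count of Hoechst-stained nuclei in migration zone around plated human neural progenitor spheres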
How it was run: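 hNPC spheres, one per well, PDL/laminin, N2 medium, 37C, 5% CO2. Dosing day 0 → half-medium change with fresh compound day 3 → fix 120 h. Readout: Hoechst+ nuclei count, migration area; 7 concentrations plus solvent control.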

[31] = IUF_NPC2-5_viability_120hr: Viability Assessment at 120 hours in the Leibniz Research Institute for Environmental Medicine (IUF) Neural Progenitor Cell Migration and Differentiation Assay (NPC2-5) (AID 2284312)
How it was run: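 Alamar blue resorufin fluorescence read after 5 days of differentiation, with compound present from day 0 and replenished at day 3. Primary hNPC spheres on laminin-coated plates, 37C; seven concentrations plus solvent control, fitted against DMSO.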

[32] = IUF_NPC1_cytotoxicity_72hr: Cytotoxicity Assessment at 72 hours in the Leibniz Research Institute for Environmental Medicine (IUF) Neural Progenitor Cell Proliferation Assay (NPC1) (AID 2284332; active means hit-call score of the fitted dose curve at least 0.9, where 1 is the maximum;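 further: rising LDH signal means more cytotoxicity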)
How it was run: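 Readout is fluorescence from LDH-dependent resazurin conversion, sampled from culture medium after compound contact lasting 72 h. Each well holds one 0.25-0.35 mm human progenitor sphere kept at 37C, 5% CO2 with EGF and FGF.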

Measured: AC50

CN(C)CCCn1cc(C2=C(c3c[nH]c4ccccc34)C(=O)NC2=O)c2ccccc21
inactive: [5] | [6] | [7] | [9] | [15] | [16] | [17] | [18] | [19] | [20] | [21] | [32]
active: [1] 1.97 µM [middle of 4 runs] | [2] 4.52 µM and 2.95 µM and 5 µM | [3] 4.2 µM [middle of 4 runs] | [4] 1.61 µM [middle of 4 runs] | [7] 264 nM and 467 nM and 1.58 µM | [8] 3.8 µM and 3.08 µM and 5 µM | [10] 1.61 µM and 2.57 µM and 5 µM | [11] 7.97 µM | [12] 7.86 µM [middle of 4 runs] | [13] 0.263 µM | [14] 11.6 µM | [22] 18.6 µM | [23] 11.3 µM | [24] 16.3 µM | [25] 16.2 µM | [26] 0.746 µM | [27] 7.2 µM | [28] 13.9 µM | [29] 8.39 µM | [30] 2.31 µM | [31] 6.01 µM
